# Shown are actives, neighbours in structure and some others; about 1.5% of the full set was active somewhere.
# BCLXL inh: blocks human Bcl-xL binding to Bim BH3 peptide; Q07817; GST-Bcl-xL / FITC-Bim BH3 peptide fluorescence polarization; inhibition, % at 10.9 µM; 320,000 compounds, 0.7% hits;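 active = inhibition above the mean of all tested compounds plus 3 SD, cutoff set per campaign, cut at about 30% in these data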;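 also: 0% = DMSO wells and 100% = unlabeled Bim-BH3 peptide competitor; inhibitors lower millipolarization by displacing the labeled peptide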
# GLD-1 RNA inh: GLD-1-TGE RNA interaction inhibition (C. elegans) | Q17339 | purified GLD-1 + fluorescein TGE RNA, fluorescence polarization | inhibition, % at 5.96 µM | 320,000 compounds, 0.44% hits | AID 2280;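 active = percent inhibition above a per-plate cutoff, the plate mean of test compounds plus 3 SD, cut at about 30% in these data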;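 also: 0% = DMSO wells with GLD-1 and probe and 100% = wells lacking GLD-1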
# MEX-5 binding: C. elegans MEX-5 TCR-2 RNA binding activity. 300,000 compounds, 0.38% hits. Q9XUB2. activity score (negative = inhibition of binding), % at 10 µM. MEX-5/FITC-TCR2 RNA binding, fluorescence polarization; active compounds read low;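 active = inhibition past about -25% in most replicates, and total fluorescence under double the plate's negative control median, limit read from the data; inconclusive = replicates evenly split on the limit, or fluorescence at least double controls; inactive = too little inhibition in most replicates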;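 also: 0% = DMSO and -100% = 5 µM competing unlabeled TCR2 RNA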
# Target sequence (Q9XUB2 whole entry, looked up): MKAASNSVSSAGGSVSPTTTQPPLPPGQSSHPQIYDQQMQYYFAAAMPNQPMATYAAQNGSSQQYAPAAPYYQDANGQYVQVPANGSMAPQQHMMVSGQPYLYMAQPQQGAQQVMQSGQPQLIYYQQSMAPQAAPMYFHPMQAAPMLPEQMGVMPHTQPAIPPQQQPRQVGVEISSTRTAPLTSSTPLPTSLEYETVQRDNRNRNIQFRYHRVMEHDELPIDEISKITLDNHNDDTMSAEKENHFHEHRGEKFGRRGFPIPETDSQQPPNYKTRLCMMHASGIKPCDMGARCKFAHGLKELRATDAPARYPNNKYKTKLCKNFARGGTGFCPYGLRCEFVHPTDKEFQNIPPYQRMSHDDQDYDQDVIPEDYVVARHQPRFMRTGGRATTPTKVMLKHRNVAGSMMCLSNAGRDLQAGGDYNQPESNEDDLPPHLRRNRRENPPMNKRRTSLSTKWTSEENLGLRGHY
# EBV gp42 inh: EBV gp42 inhibition; Fluorescence polarization binding assay, mP read-out; inhibition, % (tested at 21.74 µM); 220,000 compounds, 0.42% hits; in the data active = inhibition above about 50%
# MCL1-BIM inh: disrupts human MCL1 binding to BIM-BH3 peptide; Q07820; GST-MCL1 / FITC-Bim-BH3 fluorescence polarization; AID 2057; 320,000 compounds, 0.68% hits; inhibition, % at 10.9 µM;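 active = inhibition above the mean inhibition of all tested compounds plus 3 SD, set per campaign, cut at about 40% in these data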;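 also: 0% = DMSO wells and 100% = unlabeled Bim-BH3 peptide control; higher means more loss of mP so more displacement of Bim peptide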
# eLon inh: inhibits E. coli Lon protease. P0A9M0. purified E. coli Lon protease, fluorescence polarization. inhibition, % at 7.94 µM. 360,000 compounds, 0.42% hits. AID 602123; in the data active = inhibition above about 13%, passing the limit was not always enough;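 also: 0% = enzyme with probe and DMSO and 100% = no enzyme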
# Bcl-xL conf: Bcl-xL (human) inhibition, MCL1 counter-screen confirmation; inhibition, % at 10.9 µM; AID 2166; GST-Bcl-xL / FITC-Bim BH3 peptide FP binding; 1,700 compounds, 54% hits; shares compounds with MCL1-BIM inh;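 active = inhibition above a cutoff equal to the mean inhibition of all tested compounds plus 3 SD, cut at about 30% in these data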;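 also: 0% = DMSO wells and 100% = unlabeled Bim BH3 control peptide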
# MCL1 BIM confirm: MCL1-BIM-BH3 interaction inhibition, confirmation; GST-MCL1 / FITC-Bim-BH3 fluorescence polarization; AID 2168; shares compounds with MCL1-BIM inh; 1,700 compounds, 61% hits; inhibition, % at 10.9 µM;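 active = inhibition above the average of all tested compounds plus 3 SD, cut at about 40% in these data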;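 also: 0% = DMSO wells and 100% = unlabeled Bim-BH3 control peptide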
# GLD-1 TGE cf: confirmation of C. elegans GLD-1 TGE RNA binding inhibitors; AID 2459; 550 compounds, 10% hits; GLD-1/FL-TGE RNA fluorescence polarization, biochemical; inhibition, % at 5.96 µM; shares compounds with GLD-1 RNA inh;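 active = average inhibition across triplicates above the hit cutoff set in the primary screen, cut at about 32% in these data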;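 also: 0% = GLD-1 with RNA probe and DMSO and 100% = wells lacking GLD-1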
# eLon confirm: confirmation of E. coli Lon protease inhibitors. 1,400 compounds, 31% hits. purified E. coli Lon, fluorescence polarization. AID 602230. inhibition, % at 7.94 µM. shares compounds with eLon inh; in the data active = inhibition above about 16%;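 also: 0% = enzyme with probe and DMSO and 100% = no enzyme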
# Starred values were filed as active, the others as inactive; ? = inconclusive; / = not tested or not shown; + = active, no number.
SMILES,BCLXL inh,GLD-1 RNA inh,MEX-5 binding,EBV gp42 inh,MCL1-BIM inh,eLon inh,Bcl-xL conf,MCL1 BIM confirm,eLon confirm,others
Cc1nc2ccccc2n1CC(=O)OCC(=O)N1CCC(C)CC1,/,9,/,/,/,-1,/,/,/,
Cc1csc(SCC(=O)Nc2ccccn2)n1,3,-4,1,-16,4,-11,/,/,/,
O=C1C=C(O)c2cccc(O)c2C1=O,12,8,/,-24,13,20,/,/,/,
CCN1C(=O)c2cccc3c(Cl)ccc(c23)C1=O,4,3,0,7,4,-10,/,/,/,
CN(C)CCCN1C(=O)c2cccc3c([N+](=O)[O-])ccc(c23)C1=O,76*,48*,/,49,77*,131*,92*,125*,43*,GLD-1 TGE cf=22
Oc1ccc2nnc3c(Br)cnn3c2c1,175*,144*,?,/,+,134*,168*,+,144*,
O=C(NNc1nc2c(F)cccc2s1)c1cc(=O)c2ccccc2o1,-2,-3,-8,-6,-6,-11,/,/,/,
CN(C)/C=C1\C=C2C(=O)c3ccccc3N2C1=O,109*,91*,/,-64,116*,93*,115*,121*,-123,
Nc1ccc2nc3c(=O)n(C4CCCCC4)c(=O)[nH]c3nc2c1,+,+,?,152*,+,+,191*,+,183*,
CCC(=Nc1ccc(N)cc1)C1=C(O)C(C(=O)OC)C(C)(C)CC1=O (stereo not drawn),56*,46*,-5,-20,61*,20*,30*,19,3,GLD-1 TGE cf=-3
CCOC(=O)C1=C(CSc2nc3c(cc2C#N)CN(C)CC3)OC(N)=C(C#N)C1c1ccncc1 (stereo not drawn),114*,61*,-51*,6,143*,35*,108*,119*,-23,
COC(=O)c1ccccc1NC(=O)N1CSC[C@H]1C(=O)OC,6,6,-1,-13,11,-1,/,/,/,
Cc1ccc(-c2ccccc2NC(=O)CS(=O)CC(=O)Nc2ccc(C)c(Cl)c2)o1 (stereo not drawn),119*,140*,-4,/,141*,114*,11,15,16*,
COc1ccc(C2OC34CCCCC3C(C#N)(C#N)C2(C#N)C(=N)O4)cc1 (stereo not drawn),135*,101*,-84*,-3,155*,34*,105*,135*,34*,
COc1ccc(NS(=O)(=O)c2ccc(Cl)s2)cn1,72*,50*,-17,57*,78*,19*,72*,94*,35*,GLD-1 TGE cf=54*
N#Cc1c(N)sc(=S)c2c1CCCCC2,87*,56*,-26*,49,113*,20*,62*,76*,-49,GLD-1 TGE cf=24
CC(C)CCN1C(=O)c2cccc3c(N)ccc(c23)C1=O,173*,185*,/,/,+,+,145*,164*,143*,
Cn1c(=O)c2c(nc(CCc3ccccc3)n2C)n(C)c1=O,/,/,/,/,/,1,/,/,/,
O=c1[nH]c(-[n+]2ccc3ccccc3c2)c(/C=N/N=C(\[O-])c2ccccc2)s1,93*,137*,-8,/,99*,43*,22,34,-2,
Cc1cc(/C=N/NC(N)=S)c(O)c(/C=N/NC(N)=S)c1,+,189*,-4,147*,+,+,189*,+,189*,
N#CC1=C(N)C2=CCCC[C@H]2[C@H](c2cccc(F)c2)C1(C#N)C#N,44*,37*,-14,29,45*,3,24,25,/,GLD-1 TGE cf=1
CCSc1cc(N2CCCC2)nc(-c2ccccc2)n1,2,7,3,1,4,-3,/,/,/,
COc1cc(Cl)c(C)cc1NC(=O)COC(=O)c1cc[n+]([O-])cc1,-2,-3,2,-27,2,-6,/,/,/,
Cc1ccc([C@H]2N[C@]3(CCCN(Cc4ccco4)C3=O)[C@H]3C(=O)N(Cc4ccccc4)C(=O)[C@@H]23)cc1,/,/,/,/,/,0,/,/,/,
CNc1ccc2c3c(cccc13)C(=O)N(C)C2=O,178*,119*,?,/,+,+,+,+,+,
SMILES,BCLXL inh,GLD-1 RNA inh,MEX-5 binding,EBV gp42 inh,MCL1-BIM inh,eLon inh,Bcl-xL conf,MCL1 BIM confirm,eLon confirm,others
Nc1sccc1C(=O)c1ccc(Cl)cc1,/,/,0,-10,/,-26,/,/,/,
CC1CC(C)CN(C(=O)CSc2nnc3ccccn23)C1 (stereo not drawn),/,-1,/,/,/,10,/,/,/,
COC(=O)C1(C#N)C(c2ccccc2)C1(C(=O)OC)C(=O)OC (stereo not drawn),1,2,0,-16,5,-2,/,/,/,
CCOc1ccccc1NC(=O)Nc1cccc(NC(C)=O)c1,3,-9,1,-19,-1,9,/,/,/,
CCc1ccc(-n2cc(-c3ccc([N+](=O)[O-])cc3)[nH]c2=S)cc1,-15,5,0,-10,-39,-13,/,/,/,
Cc1ccc2c(c1)=C(c1sc(N(C)c3ccc(O)cc3)nc1O)C(=O)N=2,8,-7,1,/,11,-16,/,/,/,
CN1CC=C2C(C#N)=C(N)C(C#N)(C#N)C(c3ccsc3)C2C1 (stereo not drawn),106*,70*,?,24,117*,60*,23,27,32*,
CC(NC(=O)CN1CCN(CC(=O)Nc2ccccc2Cl)CC1)c1ccc(Br)cc1 (stereo not drawn),3,-3,/,/,4,0,/,/,/,
COc1cccc(C2=CC(c3ccc(N(C)C)cc3)n3ncnc3N2)c1 (stereo not drawn),4,-99,0,-9,-11,/,/,/,/,
Cc1oc(/N=C/c2ccc(O)cc2O)c(C#N)c1C,64*,53*,?,46,65*,14*,57*,65*,-170,
CCCCc1c(-c2ccc(F)cc2)ncn1CCc1ccccc1OC,/,/,/,/,/,-1,/,/,/,

# Screening results from PubChem.
